Test results: PubChem BioAssay (NCATS)
Inconclusive results are not listed. A call without a number means that no potency is given here. Activity calls are given as the source filed them. The call rests on the fitted dose curve; in most records, active means well fitted inhibition curve with a large enough effect; inconclusive means small, poorly fitted or top-dose-only effect; inactive means flat fitted curve, though single readings scatter.

Test: Primary qHTS for inhibitors of nuclear receptor binding SET domain protein 2 (NSD2) in an isogenic RCH-ACV NSD2 p.E1099K mutant (9B) (AID 1645876); further: nearly all actives have a fitted effect of over 70% in size
Conditions: RCH-ACV (leukaemia line) NSD2 E1099K (9B) viability, CellTiter-Glo, 72 h; series mostly up to 44.9 µM
For COC1=CC(=O)CC(C)C12Oc1cc(OC)cc(O)c1C2=O (centres undefined), the Potency was “inactive”.
For CC12CCC(OC3OC(CO)C(O)C(OC4OC(CO)C(O)C(O)C4O)C3O)CC1CCC1C2CCC2(C)/C(=C3/COC(=O)C3)CCC12O (centres undefined), the Potency was “inactive”.
In the case of CC1(C)C2CC(OC3OC(COC4OCC(O)(CO)C4O)C(O)C(O)C3O)C1(C)CC2O (centres undefined), the Potency is reported as “inactive”.
For C[C@H](CCC(=O)O)[C@H]1CC[C@H]2[C@@H]3C[C@H](O)[C@@H]4C[C@H](O)CC[C@]4(C)[C@H]3CC[C@]12C, the Potency was “inactive”.
For CC(O)/C=C/C1(O)C(C)C(O[C@@H]2O[C@H](CO)[C@@H](O)[C@H](O)[C@H]2O)C(O)CC1(C)C (some centres undefined), the Potency was “inactive”.
With CC(=O)CC1CCC(C(C)C(=O)OCC(O)CO)O1 (centres undefined) the Potency was “inactive”.
For C=C(C)C1CCC2(C(=O)O[C@@H]3O[C@H](CO[C@@H]4O[C@H](CO)[C@@H](O)[C@H](O)[C@H]4O)[C@@H](O)[C@H](O[C@@H]4O[C@@H](C)[C@H](O)[C@@H](O)[C@H]4O)[C@H]3O)CCC3(C(=O)O)C(CCC4C5(C)CCC(O)C(C)(C)C5CCC43C)C12 (some centres undefined), the outcome was “inactive [at 9.23 µM]”.
For C=CC(C)(C)c1[nH]c2ccccc2c1C[C@@H]1NC(=O)[C@H](Cc2c[nH]c3ccccc23)NC1=O, the Potency was “inactive”.
With COC1CC(O[C@H]2CC[C@@]3(C)C(CCC4C3[C@H](OC(C)=O)[C@@H](OC(=O)/C=C/c3ccccc3)[C@]3(C)C(C(C)=O)CC[C@]43O)C2)OC(C)C1OC1CC(OC)C(OC2CC(OC)C(OC3OC(C)C(OC4OC(CO)C(O)C(O)C4O)C(OC)C3O)C(C)O2)C(C)O1 (some centres undefined) the activity change, negative = viability loss was -23.3% [at 9.23 µM] (inactive).
